Experimental data published in PubChem BioAssay.
Calls of active or inactive are those of the source.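 Rule for the calls, unless noted: active = inhibition above 20% together with a positive visual image hit; inconclusive = visual image hit but inhibition not above 20%; inactive = no visual image hit.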

Columns and labels:
[1] = inhibitors of TNFa-induced NFkB p65 translocation, primary screen, imaging, HUVEC, MLSMR starter and 10KST1 sets (AID 438); conditions: HUVEC TNFa-induced p65 nuclear translocation; cell count: measured here: nuclei count (cytotoxicity indicator), at 2.08 µM; inhibition: at 2 µM, stronger effect = higher value, 0% TNFa-plus-vehicle, 100% no-TNFa wells;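 note: compound added about 3h40 before a 20 min TNFalpha stimulation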;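 for inhibition: signal is the nuclear over cytoplasmic p65 intensity ratio per well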
[2] = inhibitors of mutant huntingtin aggregation, primary screen, imaging, exon1htt(103Q)mCFP cells, high-content imaging (AID 483;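 active = visual image review flags a hit and inhibition of aggregation exceeds 20%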;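 note: compound exposure lasted 3 days before fixation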;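 for nuclei count: percent of the per-plate median nuclei count of sample wells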); conditions: exon1htt(103Q)mCFP cell line, aggregate imaging, at 2 µM; inhibition of aggregation: stronger effect = higher value; nuclei count: measured here: cell count, toxicity
[3] = inhibitors of E-selectin induction by TNFa, primary screen, imaging, HUVEC, immunofluorescence, MLSMR starter and 10KST1 sets (AID 487;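 active = visually confirmed hit in the image check and inhibition above 20%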;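 for inhibition: signal is fraction of cell area covered by stained E-selectin grains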;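 for nuclei count: 100% = median nuclei count of all wells on the same plate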); conditions: HUVEC TNFalpha-induced E-selectin immunofluorescence imaging, at 2 µM; inhibition: stronger effect = higher value; nuclei count: measured here: cell number, toxicity
[4] = target: Voltage-gated potassium channel subunit beta-2 (Rattus norvegicus) (UniProt P62483); assay: KvBeta enzyme negative modulators, primary screen, biochemical, NADPH fluorescence (AID 622;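 active = fluorescence slope higher than the sample average by over 3 SD, cut at about -0.22 in these data, passing the limit was not always enough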;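 note: slope of raw intensity against log time taken from 70 to 1610 s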); conditions: recombinant KvBeta, 4-cyanobenzaldehyde reduction, at 10 µM, stronger effect = higher value
Voltage-gated potassium channel subunit beta-2 (Rattus norvegicus), sequence (P62483 whole entry, looked up): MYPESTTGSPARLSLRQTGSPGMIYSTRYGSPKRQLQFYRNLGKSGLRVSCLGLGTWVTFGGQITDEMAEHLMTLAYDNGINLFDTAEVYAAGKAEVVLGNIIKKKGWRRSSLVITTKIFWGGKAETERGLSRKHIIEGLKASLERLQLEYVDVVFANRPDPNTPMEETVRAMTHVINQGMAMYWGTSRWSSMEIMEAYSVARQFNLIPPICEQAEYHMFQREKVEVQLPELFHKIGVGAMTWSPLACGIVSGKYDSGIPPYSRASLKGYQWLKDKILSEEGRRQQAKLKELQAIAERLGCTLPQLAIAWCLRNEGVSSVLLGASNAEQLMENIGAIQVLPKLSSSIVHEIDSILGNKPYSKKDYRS

[5] = target: Voltage-gated potassium channel subunit beta-2 (Rattus norvegicus) (UniProt P62483); assay: KvBeta positive modulators, primary screen, biochemical, NADPH fluorescence (AID 623;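 active = NADPH fluorescence slope more negative than the mean of all samples by about 3 SD, 99.7% confidence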;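 note: fluorescence intensity change per second fitted from 20 to 320 s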); conditions: Recombinant KvBeta, NADPH fluorescence decrease slope, 10 min; at 10 µM; stronger effect = lower value
[6] = target: Alpha-2C adrenergic receptor (Homo sapiens) (UniProt P18825); assay: modulators of alpha2C/GIRK thallium flux, primary screen, cell-based, HEK293 alpha2C/GIRK1/2 (AID 624;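 active = fluorescence slope after compound addition differing from the mean of all screened samples at 99.7% confidence, in either direction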;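 note: slope of fluorescence ratio to pre-addition baseline per second over 15 to 24 s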); conditions: thallium flux BTC fluorescence, at 10 µM, actives lie on both sides
Alpha-2C adrenergic receptor (Homo sapiens), sequence (P18825 whole entry, looked up): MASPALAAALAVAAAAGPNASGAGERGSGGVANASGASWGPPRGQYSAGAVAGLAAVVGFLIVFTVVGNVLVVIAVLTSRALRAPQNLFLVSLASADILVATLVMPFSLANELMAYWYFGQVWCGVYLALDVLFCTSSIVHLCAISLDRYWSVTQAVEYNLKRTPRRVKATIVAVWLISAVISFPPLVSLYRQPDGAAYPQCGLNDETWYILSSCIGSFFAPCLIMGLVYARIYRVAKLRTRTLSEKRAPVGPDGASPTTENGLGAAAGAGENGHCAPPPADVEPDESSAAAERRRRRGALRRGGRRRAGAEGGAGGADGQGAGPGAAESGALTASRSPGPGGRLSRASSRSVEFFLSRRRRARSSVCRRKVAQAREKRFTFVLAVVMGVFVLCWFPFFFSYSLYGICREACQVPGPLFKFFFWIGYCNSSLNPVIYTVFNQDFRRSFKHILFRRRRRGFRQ

[7] = inhibitors of Sendai virus-induced IRF3 signaling, primary screen, TLR/RLR signaling modifier project, cell-based, Sendai virus stimulus, luciferase, 10K MLSCN set (AID 602276;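 active = inhibition at or above 50% at 10 µM; inactive = inhibition below 50%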;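 note: firefly luciferase from ISG56 promoter only with Renilla not read in this screen; 0% = Sendai virus plus DMSO and 100% = medium plus DMSO without virus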); conditions: HEK293 RL24 IRF3 luciferase reporter, at 10 µM, stronger effect = higher value
[8] = inhibitors of poly I:C-induced TLR3 signaling, primary screen, cell-based, poly I:C stimulus, luciferase, 10K MLSCN set (AID 602277;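 active = inhibition of the reporter signal at or above 50%; inactive = inhibition below 50%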); conditions: HEK293-TLR3 RL24 IRF3 luciferase reporter, at 10 µM, stronger effect = higher value

CCOC(=O)c1c(C)oc2c1c1c(c3ccccc32)OCN(Cc2cccnc2)C1
cell count [1]: 499
inhibition [1]: -2.1% (inactive)
inhibition of aggregation [2]: 8.8% (inactive)
nuclei count [2]: 100%
inhibition [3]: -8.4% (inactive)
nuclei count [3]: 104%
fluorescence slope [4]: -0.367 (inactive)
NADPH fluorescence slope [5]: 1.6e-05 (inactive)
slope [6]: 0.00433 (inactive)
inhibition [7]: -1.25% (inactive)
inhibition [8]: 15.3% (inactive)

CC(C)(C)OC(=O)N1CC=C2C(C#N)=C(N)C(C#N)(C#N)C(c3cccs3)C2C1 (centres undefined)
cell count [1]: 828
inhibition [1]: 2.4% (inactive)
inhibition of aggregation [2]: 16.5% (inactive)
nuclei count [2]: 102%
inhibition [3]: -132% (inactive)
nuclei count [3]: 106%
fluorescence slope [4]: -0.476 (inactive)
NADPH fluorescence slope [5]: -2.5e-05 (inactive)
slope [6]: 0.00419 (inactive)
inhibition [7]: 13.2% (inactive)
inhibition [8]: 8.03% (inactive)

CC1=C(C(=O)Nc2ccccc2)C(c2ccco2)C(C#N)=C(SCC(=O)Nc2cccc(C)c2C)N1 (centres undefined)
cell count [1]: 625
inhibition [1]: 15.7% (inactive)
inhibition of aggregation [2]: 16% (inactive)
nuclei count [2]: 89.5%
inhibition [3]: -16.6% (inactive)
nuclei count [3]: 129%
fluorescence slope [4]: -0.412 (inactive)
NADPH fluorescence slope [5]: -1.1e-05 (inactive)
slope [6]: 0.00681 (inactive)
inhibition [7]: 9.65% (inactive)
inhibition [8]: 21.2% (inactive)

Cc1ccc(C)c(C(=O)CC2(O)C(=O)Nc3ccccc32)c1 (centres undefined)
cell count [1]: 602
inhibition [1]: -11% (inactive)
inhibition of aggregation [2]: 23.6% (inactive)
nuclei count [2]: 62.9%
inhibition [3]: -108% (inactive)
nuclei count [3]: 126%
fluorescence slope [4]: -0.416 (inactive)
NADPH fluorescence slope [5]: -3.2e-05 (inactive)
slope [6]: 0.00493 (inactive)
inhibition [7]: 3.23% (inactive)
inhibition [8]: -1.7% (inactive)

CC1CCCCC1NC(=O)CN1CCN(Cc2ccccc2Cl)C1=O (centres undefined)
cell count [1]: 667
inhibition [1]: -0.2% (inactive)
inhibition of aggregation [2]: 10.7% (inactive)
nuclei count [2]: 64.8%
inhibition [3]: -22.2% (inactive)
nuclei count [3]: 98.9%
fluorescence slope [4]: -0.455 (inactive)
NADPH fluorescence slope [5]: -6.3e-05 (inactive)
slope [6]: 0.00454 (inactive)
inhibition [7]: 10.1% (inactive)
inhibition [8]: 20.3% (inactive)

CCCCc1ccc(NC(=O)N[C@H](C(=O)O)C(C)C)cc1
cell count [1]: 388
inhibition [1]: -19.8% (inactive)
inhibition of aggregation [2]: -0.3% (inactive)
nuclei count [2]: 89.1%
inhibition [3]: -26.2% (inactive)
nuclei count [3]: 84.1%
fluorescence slope [4]: -0.481 (inactive)
NADPH fluorescence slope [5]: 1.8e-05 (inactive)
slope [6]: 0.00552 (inactive)
inhibition [7]: -0.498% (inactive)
inhibition [8]: -7.11% (inactive)

Cc1cc(C)n(-c2ccc3cccc(NS(C)(=O)=O)c3n2)n1
cell count [1]: 221
inhibition [1]: 13.2% (inactive)
inhibition of aggregation [2]: -10.7% (inactive)
nuclei count [2]: 76.6%
inhibition [3]: 26.7% (inactive)
nuclei count [3]: 107%
fluorescence slope [4]: -0.392 (inactive)
NADPH fluorescence slope [5]: -3.1e-05 (inactive)
slope [6]: 0.00539 (inactive)
inhibition [7]: 11% (inactive)
inhibition [8]: 12.8% (inactive)

O=C(CSc1nnc(CNC(=O)c2cccs2)o1)NCCc1ccccc1
cell count [1]: 644
inhibition [1]: -2.2% (inactive)
inhibition of aggregation [2]: -14.6% (inactive)
nuclei count [2]: 82.7%
inhibition [3]: -25.7% (inactive)
nuclei count [3]: 115%
fluorescence slope [4]: -0.375 (inactive)
NADPH fluorescence slope [5]: -4.4e-05 (inactive)
slope [6]: 0.00483 (inactive)
inhibition [7]: 18.5% (inactive)
inhibition [8]: 16.6% (inactive)

Cc1cc(Nc2ccccc2)n(-c2ccccc2)n1
cell count [1]: 329
inhibition [1]: -3.3% (inactive)
inhibition of aggregation [2]: 27.4% (inactive)
nuclei count [2]: 114%
inhibition [3]: -44.7% (inactive)
nuclei count [3]: 128%
fluorescence slope [4]: -0.499 (inactive)
NADPH fluorescence slope [5]: -2.4e-05 (inactive)
slope [6]: 0.00371 (inactive)
inhibition [7]: -15% (inactive)
inhibition [8]: -36.8% (inactive)

CC(C)C(NC(=O)c1ccccc1NC(=O)c1ccco1)C(=O)O (centres undefined)
cell count [1]: 368
inhibition [1]: 1.7% (inactive)
inhibition of aggregation [2]: -3.4% (inactive)
nuclei count [2]: 103%
inhibition [3]: -32.6% (inactive)
nuclei count [3]: 115%
fluorescence slope [4]: -0.622 (inactive)
NADPH fluorescence slope [5]: -3.3e-05 (inactive)
slope [6]: 0.00599 (inactive)
inhibition [7]: 19% (inactive)
inhibition [8]: 21.5% (inactive)

CCOC(=O)C1=C(N)OC2=C(C(=O)CC(C)(C)C2)C1c1ccco1 (centres undefined)
cell count [1]: 382
inhibition [1]: 1% (inactive)
inhibition of aggregation [2]: -38.9% (inactive)
nuclei count [2]: 104%
inhibition [3]: -61.3% (inactive)
nuclei count [3]: 110%
fluorescence slope [4]: -0.566 (inactive)
NADPH fluorescence slope [5]: 5.5e-05 (inactive)
slope [6]: 0.00621 (inactive)
inhibition [7]: -0.305% (inactive)
inhibition [8]: -16.2% (inactive)

Nc1cc(=O)[nH]c(SCC(=O)Nc2ccc(Br)cc2)n1
cell count [1]: 825
inhibition [1]: 8.2% (inactive)
inhibition of aggregation [2]: -2.2% (inactive)
nuclei count [2]: 108%
inhibition [3]: 18.9% (inactive)
nuclei count [3]: 128%
fluorescence slope [4]: -0.507 (inactive)
NADPH fluorescence slope [5]: 4.3e-05 (inactive)
slope [6]: 0.00582 (inactive)
inhibition [7]: 1.99% (inactive)
inhibition [8]: 4.12% (inactive)

CCn1c(SCC(=O)NC)nnc1C(C)C
cell count [1]: 718
inhibition [1]: -11.9% (inactive)
inhibition of aggregation [2]: -4.5% (inactive)
nuclei count [2]: 99.7%
inhibition [3]: -17.9% (inactive)
nuclei count [3]: 104%
fluorescence slope [4]: -0.307 (inactive)
NADPH fluorescence slope [5]: -5.6e-05 (inactive)
slope [6]: 0.0053 (inactive)
inhibition [7]: 12.7% (inactive)
inhibition [8]: 0.106% (inactive)

O=C(NCCC1=CCCCC1)C1CC(=O)N(C2CCCCCC2)C1 (centres undefined)
cell count [1]: 645
inhibition [1]: -4.4% (inactive)
inhibition of aggregation [2]: -46.5% (inactive)
nuclei count [2]: 45.9%
inhibition [3]: -41.7% (inactive)
nuclei count [3]: 126%
fluorescence slope [4]: -0.367 (inactive)
NADPH fluorescence slope [5]: -6.2e-05 (inactive)
slope [6]: 0.00623 (inactive)
inhibition [7]: 5.65% (inactive)
inhibition [8]: 27.5% (inactive)
